Screening data: PubChem, National Center for Advancing Translational Sciences (NCATS)
Luciferase inh: blocks purified firefly luciferase enzyme activity; P08659; purified P. pyralis luciferase, luminescence, biochemical; Potency, µM (series often up to 115 µM), hits mostly inhibitors; 76,000 compounds, 2.5% hits; AID 1347043; also: % is scaled to controls: 0 for no effect and ±100 for the full control effect; nearly all actives have a fitted effect of over 65% in size
Target sequence (P08659 whole entry, looked up): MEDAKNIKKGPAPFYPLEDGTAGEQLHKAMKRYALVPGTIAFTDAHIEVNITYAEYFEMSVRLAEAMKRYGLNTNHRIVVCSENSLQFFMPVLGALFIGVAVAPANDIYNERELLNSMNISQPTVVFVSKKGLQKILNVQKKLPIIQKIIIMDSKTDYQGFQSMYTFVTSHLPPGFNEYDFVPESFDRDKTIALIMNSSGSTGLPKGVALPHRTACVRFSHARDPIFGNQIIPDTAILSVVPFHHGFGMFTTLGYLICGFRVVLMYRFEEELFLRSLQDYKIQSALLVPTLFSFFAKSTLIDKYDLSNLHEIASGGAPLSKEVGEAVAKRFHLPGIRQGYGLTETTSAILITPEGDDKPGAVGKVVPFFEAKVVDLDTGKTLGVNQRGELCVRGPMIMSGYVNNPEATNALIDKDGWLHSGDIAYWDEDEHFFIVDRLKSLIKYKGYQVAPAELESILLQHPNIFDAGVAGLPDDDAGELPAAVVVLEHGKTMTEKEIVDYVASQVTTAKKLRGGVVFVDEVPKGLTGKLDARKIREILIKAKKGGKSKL
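Luminescence read by CCD imaging after purified firefly luciferase (10nM final) was added to substrate buffer holding 10uM D-luciferin and 10uM ATP, pH 7.5, pre-dosed with compound.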
hNpr1 antagonist: blocks ANP-stimulated signaling of human Npr1 receptor. 76,000 compounds, 1.6% hits. HEK293 hNpr1 GloSensor cGMP, ANP-stimulated luminescence. P16066. Potency, µM (highest dose often 46.3 µM), inactives show top-dose activity change, negative = inhibition, most hits filed as inhibitors. AID 1347048; calls by dose curve; also: % is scaled to controls: 0 for no effect and ±100 for the full control effect; nearly all actives have a fitted effect of over 60% in size
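Compound pre-incubated 30 min at room temperature on GloSensor-loaded HEK293 cells stably carrying hNpr1 and the pGS-40F cGMP biosensor. Stimulation uses hNppA at 0.1 nM final; luminescence is taken at baseline and 20 min post-agonist.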
SNCA expr inh: inhibitors of alpha-synuclein (SNCA) gene expression; AID 1671194; HEK-293 SNCA-luciferase knock-in, luminescence, 24 h; Potency, µM (doses to about 57.2 µM), inactives show at the top dose activity change, negative = inhibition, usual class: inhibitors; 140,000 compounds, 0.17% hits;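 also: plate controls were DMSO cells for no effect and cell-free wells for full effect; nearly all actives have a fitted effect of over 45% in size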
HEK293 viab: cell viability loss counter-screen; Potency, µM (doses to about 57.1 µM), for inactives: top-dose activity change, negative = cytotoxicity, actives largely listed as cytotoxic; 150,000 compounds, 0.12% hits; HEK-293-SNCA-luc viability, GF-AFC fluorescence, 24 h;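 also: 0% = DMSO-treated cells and -100% = medium-only wells without cells; nearly all actives have a fitted effect of over 30% in size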
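Cytotoxicity counterscreen: after 24 h compound treatment of genome-edited SNCA-luciferase HEK-293 cells, live-cell protease substrate GF-AFC read by fluorescence after 30 min; activity scaled between DMSO (0%) and medium-only (-100%), curves Hill-fitted.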
NIH3T3 tox: cytotoxic compounds in NIH 3T3 cells. AID 1345082. NIH 3T3 viability, CellTiter-Glo ATP luminescence, 48-72 h. 94,000 compounds, 4.3% hits. Potency, µM (highest dose often 96.7 µM), for inactives: at the highest dose activity change, negative = cytotoxicity, actives largely listed as inhibitors; also: % is scaled to controls: 0 for no effect and ±100 for the full control effect; nearly all actives have a fitted effect of over 55% in size
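Viability of NIH 3T3 cells after 48 or 72 hr compound treatment at 37 °C was assessed by CellTiter-Glo, with luminescence imaged following a 10 min room-temperature step.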
HEK cytotox: HEK 293 cell cytotoxicity. HEK 293 viability, ATP luminescence (CellTiter-Glo), 48-72 h. Potency, µM (highest dose often 115 µM), for the others: at the highest dose activity change, negative = cytotoxicity, usual class: inhibitors. 94,000 compounds, 6.6% hits. AID 1345083; also: % is scaled to controls: 0 for no effect and ±100 for the full control effect; nearly all actives have a fitted effect of over 60% in size
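Luminescence from cellular ATP, measured with CellTiter-Glo, indicates HEK 293 viability. Cells plated at 250 cells/well are treated with compound for 48 or 72 hr at 37 degree Celsius before reagent addition.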
NPR1 antag cnf: confirmation of human Npr1 natriuretic peptide receptor antagonists | shares compounds with hNpr1 antagonist | HEK293 hNpr1 cGMP GloSensor luminescence, ANP-stimulated | Potency, µM (doses to about 57.6 µM), inactives show top-dose activity change, negative = inhibition, usual class: inhibitors | 1,400 compounds, 76% hits | AID 1347044; calls by dose curve; also: nearly all actives have a fitted effect of over 70% in size
NPR2 antag: hNpr2 antagonism, selectivity versus Npr1 | shares compounds with hNpr1 antagonist | HEK293 hNpr2 GloSensor cGMP luminescence, CNP-stimulated | Potency, µM (top dose mostly 57.6 µM), for the others: at the highest dose activity change, negative = inhibition, actives largely listed as inhibitors | 1,400 compounds, 67% hits; calls by dose curve; also: nearly all actives have a fitted effect of over 70% in size
FLuc inh counter: counter-screen for Npr1 antagonists: firefly luciferase inhibitors. Potency, µM (top dose mostly 57.6 µM), for inactives: at the highest dose activity change, negative = inhibition, actives largely listed as inhibitors. purified FLuc enzyme, luminescence, Km substrate. 1,400 compounds, 0.7% hits. shares compounds with hNpr1 antagonist; also: 0% is about no effect
GloSensor cGMP: reduces cGMP signal in GloSensor control cells; HEK293 GloSensor cGMP, SNP-stimulated, luminescence; Potency, µM (doses to about 57.6 µM), without a hit: at the top dose activity change, negative = inhibition, actives largely listed as inhibitors; shares compounds with hNpr1 antagonist; 1,400 compounds, 69% hits; calls by dose curve; also: % is scaled to controls: 0 for no effect and ±100 for the full control effect; nearly all actives have a fitted effect of over 70% in size
Numbers without * were called inactive; i = inactive; ? = inconclusive; · = not tested or not shown; ! = not confirmed by another sample; [ ] = remark or other dose. In the library only some 7.4% were active in any assay of this set; here they are far more common. Unless noted, calls follow the shape of the dose curve; as a rule, active = well fitted curve in the direction sought with a large enough effect; inconclusive = small, poorly fitted or top-dose-only effect, or another doubt; inactive = no such curve, though single readings can be large; an effect the other way counts as inactive or inconclusive. Potency is read from the fitted curve at half-maximal effect.

SMILES | Luciferase inh | hNpr1 antagonist | SNCA expr inh | HEK293 viab | NIH3T3 tox | HEK cytotox | NPR1 antag cnf | NPR2 antag | FLuc inh counter | GloSensor cGMP
Cc1ccc(NC(=O)Cn2c(N3CCC(C)CC3)nc(C)cc2=O)c(C)c1 | i | -1.7% | 11.2% | 0.9% | ? | ? | · | · | · | ·
CCCN1CCC2(CCN(C(=O)c3ccc(C)cc3)CC2)Oc2ccccc21 | i | 0.0% | -4.6% | 12.9% | ? | ? | · | · | · | ·
CCOC(=O)c1ccc(NC(=O)Cn2c(N(C)Cc3ccccc3)nc(C)cc2=O)cc1 | i | 14.1µM* | -13.0% | 13.3% | ? | 39.8µM* | 21.7µM* | 21.7µM* | 1.2% | 21.7µM*
COc1ccc(CC(=O)N2CCC(Cc3nc(-c4ccc(OC)cc4)no3)CC2)cc1 | i | 2.82µM* | -14.0% | -9.1% | ? | ? | 3.06µM* | 3.43µM* | -1.5% | 3.43µM*
CCOC(=O)[C@H]1C[C@]2(CCCCN(CCO)C2=O)N(C(=O)c2cccc(C#N)c2)[C@H]1c1ccco1 | · | · | · | · | ? | -27.1% | · | · | · | ·
COc1ccccc1CC(=O)NCCn1ccn2nc(-c3ccc(C)c(C)c3)cc2c1=O | i | -4.6% | 6.1% | -3.5% | -22.6% | -6.1% | · | · | · | ·
Cc1nc(N2CCC(NC(=O)c3nccc4ccccc34)CC2)cc(C(F)(F)F)n1 | i | 11.2µM* | -2.4% | 3.8% | ? | ? | 19.3µM* | 17.2µM* | 0.5% | 13.7µM*
O=C(c1ccc(C(F)(F)F)cc1)N1CCC2(CNc3ccccc3[S+](=O)([O-])N2)C1 (stereo not given) | i | ? | 10.1% | ? | ? | ? | 21.7µM* | ? | -1.9% | 17.2µM*
COc1cc(NC(=O)Cn2c(N(C)Cc3ccccc3)nc(C)cc2=O)cc(OC)c1 | i | 7.94µM* | ? | ? | ? | 15.8µM* | 10.9µM* | 12.2µM* | 0.5% | 6.85µM*
COc1ccc(C(=O)N2CCC3(CC2)CC(c2cccc(C(F)(F)F)c2)=NO3)cc1 | i | 11.2µM* | -18.8% | -27.2% | 22.4µM*! | 35.5µM*! | 24.3µM* | 27.3µM* | 3.1%[6.39 µM] | ?
O=S(=O)(c1ccc(F)c(F)c1)N1CCC(C2CCNC2)CC1 (stereo not given) | i | -2.5% | 4.4% | -10.2% | -12.6% | ? | · | · | · | ·
Cc1ccccc1-c1cnc2[nH]cc(CC(=O)NCc3ccccc3)c2c1 | i | 12.6µM* | ? | -4.9%[87.6 µM] | -21.0%[138 µM] | ? | 25µM* | 25µM* | -0.2%[86.2 µM] | 14µM*
Cc1ccccc1CN1Cc2nc(N3CCCC3)ccc2OCC1=O | i | -0.7%[70.6 µM] | -9.1%[87.6 µM] | -0.8%[87.6 µM] | ? | ? | · | · | · | ·
COc1ccc(C(=O)N2CCN(c3cc(-c4ccc(F)cc4)[nH]n3)CC2)cc1 | i | ? | -7.4% | -8.6% | ? | ? | 21.7µM* | 24.3µM* | 2.5% | 27.3µM*
COc1ccc(CCNC(=O)c2cc3c(=O)[nH]c(C)cn3n2)cc1OC | i | 7.1% | 2.2% | 0.6% | -13.3% | 0.7% | · | · | · | ·
O=C1NCCCCCCN(C(=O)c2cnccn2)[C@H]2C[C@H](C(=O)N3CCc4ccccc4C3)C[C@@H]12 | i | 3.7% | ? | -24.3% | -15.8% | -18.7% | · | · | · | ·
C=Cc1cc2oc(-c3ccc(O)c(F)c3)nc2cc1O | · | · | · | -13.0% | · | · | · | · | · | ·
CN1C[C@@H](NC(=O)c2ccc3c(c2)OCO3)C[C@H]1c1nc(-c2ccc(Cl)cc2)no1 | i | 35.5µM* | -31.1%[87.6 µM] | ? | 79.4µM* | 50.1µM* | 28µM* | 31.4µM* | -28.5%[86.2 µM] | 25µM*
CC(C)S(=O)(=O)N1CCc2c(c(CN3CCOCC3)nn2C)C1 | · | · | -6.7% | 8.5% | -18.3% | -14.0% | · | · | · | ·
O=C(Nc1ccc(Cl)cc1)N1CCC(C(=O)N2CCC(N3CCOC3=O)CC2)CC1 | · | · | 4.0% | -0.1% | -24.0% | -6.2% | · | · | · | ·
COc1ccc(-c2cc(C(=O)NCc3ccc(F)cc3)c3cnn(C)c3n2)cc1 | · | · | -12.2% | -0.2% | ? | ? | · | · | · | ·
CN(Cc1ccnc2ccccc12)C(=O)c1cn(Cc2ccc(Cl)cc2)nn1 | i | 10µM* | -8.4% | -27.8% | ? | 35.5µM* | 13.7µM* | 17.2µM* | 2.8% | 12.2µM*
COc1ccc(CC(=O)Nc2cc(-c3ccncc3)nn2-c2ccccc2)cc1 | · | · | 8.2% | -13.8% | ? | ? | · | · | · | ·
Cc1ccc(C)c(NC(=O)Nc2cccc(-c3cn4cccnc4n3)c2)c1 | · | · | -16.6% | 4.5% | · | · | · | · | · | ·
Cc1nc(CN2C[C@H](C(=O)N3CCN(CCO)CC3)C[C@@H]2c2ccc(F)cc2)cs1 | i | · | 3.4%[87.6 µM] | -1.0%[87.6 µM] | ? | -13.7%[172 µM] | · | · | · | ·
O=C(C1CCCC1)N1CCN(c2ccc3nnc(C4CC4)n3n2)CC1 | · | · | · | · | -21.9%[138 µM] | -3.7%[172 µM] | · | · | · | ·
O=C(Nc1ccc(F)c(Cl)c1)c1cc2n(n1)CC(c1ccc3c(c1)OCO3)OC2 (stereo not given) | i | ? | -4.4% | -6.2% | ? | 44.7µM* | 27.3µM* | ? | -8.6% | ?
CC1=C[C@@H](CNC(=O)CCC(=O)O)[C@H](C(C)C)C[C@H]1Cc1nc2ccccc2[nH]1 | i | -6.3%[70.6 µM] | -14.6%[87.6 µM] | -22.2%[87.6 µM] | ? | -14.7%[172 µM] | · | · | · | ·
